# Source: PubChem BioAssay (Tox21)
# Values without a mark were called inactive. Records with an inconclusive call do not appear. A call without a number means that no potency is given here. Calls of active or inactive are those of the source. Unless noted, calls come from the whole dose curve; as a rule, active = well fitted curve in the direction sought with a large enough effect in the repeat runs; inconclusive = weak or mixed curves; inactive = no such curve, though single readings can be large; an effect the other way counts as inactive or inconclusive.
# Assays:
# [1] = A CellTox Green Cytotoxicity Assay to monitor cytotoxicity in HEK293 cells - 32 hour (AID 1224881); note: nearly all actives have a fitted effect of over 40% in size; note: potency is the fitted concentration of half-maximal effect
# Method in brief: (§1)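 Dead-cell fluorescence measured kinetically: asymmetric cyanine dye, HEK293, 600 cells/well, 5 h settle, 23 nL cpd/DMSO, 37 C, reads 0–40 h every 8 h.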
# [2] = A CellTox Green Cytotoxicity Assay to monitor cytotoxicity in HepG2 cells - 0 hour (AID 1224882); note: nearly all actives have a fitted effect of over 35% in size; note: potency is the fitted concentration of half-maximal effect
# Method in brief: (§2)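 First, HepG2 cells (600/well) mixed with reagent were plated; second, after 5 h at 37 C they received compounds via pintool; third, fluorescence was measured at 0 h through 40 h at 8 h intervals.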
# [3] = A CellTox Green Cytotoxicity Assay to monitor cytotoxicity in HepG2 cells - 32 hour (AID 1224883); note: nearly all actives have a fitted effect of over 50% in size; note: potency is the fitted concentration of half-maximal effect
# Method in brief: as §2
# [4] = qHTS RealTime-Glo MT Cell Viability Assay in HepG2 cells - 16 hour (AID 1224885); note: nearly all actives have a fitted effect of over 50% in size
# Method in brief: (§3)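 Real-time, nonlytic viability: 600 HepG2 cells/well mixed with NanoLuc enzyme plus prosubstrate; 5 h settle, compound (DMSO) added by pintool; luminescence monitored over 40 h at 37 C.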
# [5] = qHTS RealTime-Glo MT Cell Viability Assay in HEK293 cells - 24 hour (AID 1224886); note: nearly all actives have a fitted effect of over 50% in size; note: potency is the fitted concentration of half-maximal effect
# Method in brief: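 Cells + reagent dispensed (600 cells/well, HEK293) → 5 h at 37 C/5% CO2 → 23 nL compound in DMSO pinned → 40 h at 37 C → luminescence read at 0, 8, 16, 24, 32, 40 h.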
# [6] = qHTS RealTime-Glo MT Cell Viability Assay in HEK293 cells - 8 hour (AID 1224887); note: top concentration of the series differs between compounds; nearly all actives have a fitted effect of over 50% in size
# Method in brief: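 600 HEK293 cells per well, dispensed already mixed with RealTime-Glo MT reagents. Compound dosing came 5 h later. The same wells were read for luminescence at 0, 8, 16, 24, 32 and 40 h of exposure at 37 C.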
# [7] = A CellTox Green Cytotoxicity Assay to monitor cytotoxicity in HEK293 cells - 16 hour (AID 1224888); note: nearly all actives have a fitted effect of over 35% in size; note: potency is the fitted concentration of half-maximal effect
# Method in brief: as §1
# [8] = qHTS RealTime-Glo MT Cell Viability Assay in HepG2 cells - 0 hour (AID 1224889); note: nearly all actives have a fitted effect of over 50% in size
# Method in brief: as §3
# [9] = A CellTox Green Cytotoxicity Assay to monitor cytotoxicity in HepG2 cells - 8 hour (AID 1224890); note: nearly all actives have a fitted effect of over 45% in size; note: potency is the fitted concentration of half-maximal effect
# Method in brief: as §2
# [10] = qHTS assay to identify small molecule antagonists of the estrogen receptor alpha (ER-alpha) signaling pathway using the BG1 cell line in the presence of 0.1 nM 17-beta-estradiol - cell viability counter screen (AID 1259241); note: nearly all actives have a fitted effect of over 40% in size
# Method in brief: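 Live-cell protease activity (CellTiter-Fluor fluorescence, 30 min) was read in the same wells after VM7Luc4E2 cells had been exposed to compounds with 0.1 nM 17beta-estradiol for 22 hr at 37C.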
# [11] = qHTS assay to identify small molecule antagonists of the androgen receptor (AR) signaling pathway using the MDA cell line in the presence of 0.5 nM R1881 - cell viability counter screen (AID 1259242); note: nearly all actives have a fitted effect of over 45% in size
# Method in brief: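 qHTS format. MDA-kb2 (MMTV-luc, AR/GR responsive) + cpd + 0.5 nM R1881 final, 16 hr 37C/0% CO2 → CellTiter-Fluor 30 min → fluorescence intensity.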
# [12] = molecular target: Androgen receptor (Homo sapiens) (UniProt P10275); test: qHTS assay to identify small molecule antagonists of the androgen receptor (AR) signaling pathway using the MDA cell line in the presence of 0.5 nM R1881 (AID 1259243); note: nearly all actives have a fitted effect of over 50% in size
# Method in brief: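 Antagonist mode quantitative HTS in MDA-kb2 MMTV-luciferase cells, agonist R1881 at 0.5 nM final, 16 hr exposure at 37C and 0% CO2, luminescent detection.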
# [13] = molecular target: Estrogen receptor (Homo sapiens) (UniProt P03372); test: qHTS assay to identify small molecule antagonists of the estrogen receptor alpha (ER-alpha) signaling pathway using the BG1 cell line in the presence of 0.1 nM 17-beta-estradiol (AID 1259244); note: nearly all actives have a fitted effect of over 50% in size
# Method in brief: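 Reporter is a stably transfected luciferase under four estrogen responsive elements in VM7Luc4E2 cells expressing native full-length ER-alpha; inhibition of 0.1 nM (final) 17beta-estradiol-driven signal over 22 h is read by luminescence.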
# [14] = qHTS assay to identify small molecule HDAC inhibitors (AID 1259364);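 note: wild-type HCT-116 cells with endogenous class I/II HDAC activity; top concentration of the series differs between compounds; nearly all actives have a fitted effect of over 45% in size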
# Method in brief: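 Quantitative high-throughput format: overnight-seeded HCT-116 cells got compounds for 2 hr at 37C; HDAC-Glo I/II reagent added, 30 min RT, luminescence measured.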
# [15] = qHTS assay to identify small molecule HDAC inhibitors - cell viability counter screen (AID 1259365)
# Method in brief: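 HCT-116 (wild type), 1,500 cells/well, overnight 37C/5% CO2; compound in DMSO 2hr; CellTiter-Glo 30min RT; luminescence read.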
# [16] = qHTS assay to identify small molecule agonists of the sonic hedgehog signaling (Shh) pathway - cell viability counter screen (AID 1259366); note: nearly all actives have a fitted effect of over 50% in size
# Method in brief: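 CellTiter-Fluor fluorescence read-out, 1 hr at 37C, added after 23hr compound exposure. Cells: 3T3 Gli1-Luc, an NIH/3T3 clone with stably integrated Gli1-Luc reporter, plated 4hr before compound.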
# [17] = qHTS assay to identify small molecule antagonists of the sonic hedgehog signaling (Shh) pathway - cell viability counter screen (AID 1259367); note: nearly all actives have a fitted effect of over 55% in size; note: potency is the fitted concentration of half-maximal effect
# Method in brief: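 Conditioned medium drove Shh signaling in 3T3 Gli1-Luc cells exposed to compounds at 37C and 5% CO2. Viability was determined from CellTiter-Fluor fluorescence, with reagent incubated 1 hr after 23 hr of treatment.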
# [18] = qHTS assay to identify small molecule agonists of the sonic hedgehog signaling (Shh) pathway (AID 1259368; calls by dose curve;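 note: NIH/3T3-derived 3T3Gli1-Luc cells carrying a stable Gli1-driven firefly luciferase reporter; series mostly up to about 92 µM; nearly all actives have a fitted effect of over 15% in size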)
# Method in brief: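 Quantitative high-throughput format using a Gli1-driven firefly luciferase reporter line derived from NIH/3T3 cells. After a 24 hr compound treatment at 37 C and 5% CO2, luminescence reported Gli1 response element activity.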
# [19] = qHTS assay to identify small molecule phospholipidosis (PLD) inducers (AID 1259344; active = well fitted curve in the direction sought with a large enough effect; an effect the other way counts as inactive or inconclusive)
# Method in brief: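 After 4 h attachment on collagen I, HepG2 cells were dosed with compound alongside LipidTOX Red, kept 24 h at 37 C, fixed, and imaged for lamellar phospholipid pits.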
# [20] = A CellTox Green Cytotoxicity Assay to monitor cytotoxicity in HEK293 cells - 8 hour (AID 1224884); note: nearly all actives have a fitted effect of over 35% in size
# Method in brief: as §1
# Sequence of Estrogen receptor (Homo sapiens) (P03372 whole entry, looked up): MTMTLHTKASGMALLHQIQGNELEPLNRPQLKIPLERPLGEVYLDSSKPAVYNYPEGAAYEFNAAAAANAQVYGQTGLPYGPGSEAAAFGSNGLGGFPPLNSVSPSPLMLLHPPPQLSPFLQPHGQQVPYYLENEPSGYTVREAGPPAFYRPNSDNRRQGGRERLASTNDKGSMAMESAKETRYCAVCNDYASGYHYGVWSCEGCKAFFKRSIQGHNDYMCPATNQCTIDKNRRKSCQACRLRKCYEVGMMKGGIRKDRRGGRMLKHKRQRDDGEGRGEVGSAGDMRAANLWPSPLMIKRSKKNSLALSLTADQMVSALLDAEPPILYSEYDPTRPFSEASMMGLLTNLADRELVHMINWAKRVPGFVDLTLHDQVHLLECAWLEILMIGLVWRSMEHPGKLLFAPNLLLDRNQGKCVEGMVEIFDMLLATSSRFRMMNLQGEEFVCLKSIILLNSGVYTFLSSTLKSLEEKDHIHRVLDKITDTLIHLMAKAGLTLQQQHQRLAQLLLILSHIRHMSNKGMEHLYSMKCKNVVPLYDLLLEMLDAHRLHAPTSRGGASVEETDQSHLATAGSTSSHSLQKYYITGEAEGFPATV
# Sequence of Androgen receptor (Homo sapiens) (P10275 whole entry, looked up): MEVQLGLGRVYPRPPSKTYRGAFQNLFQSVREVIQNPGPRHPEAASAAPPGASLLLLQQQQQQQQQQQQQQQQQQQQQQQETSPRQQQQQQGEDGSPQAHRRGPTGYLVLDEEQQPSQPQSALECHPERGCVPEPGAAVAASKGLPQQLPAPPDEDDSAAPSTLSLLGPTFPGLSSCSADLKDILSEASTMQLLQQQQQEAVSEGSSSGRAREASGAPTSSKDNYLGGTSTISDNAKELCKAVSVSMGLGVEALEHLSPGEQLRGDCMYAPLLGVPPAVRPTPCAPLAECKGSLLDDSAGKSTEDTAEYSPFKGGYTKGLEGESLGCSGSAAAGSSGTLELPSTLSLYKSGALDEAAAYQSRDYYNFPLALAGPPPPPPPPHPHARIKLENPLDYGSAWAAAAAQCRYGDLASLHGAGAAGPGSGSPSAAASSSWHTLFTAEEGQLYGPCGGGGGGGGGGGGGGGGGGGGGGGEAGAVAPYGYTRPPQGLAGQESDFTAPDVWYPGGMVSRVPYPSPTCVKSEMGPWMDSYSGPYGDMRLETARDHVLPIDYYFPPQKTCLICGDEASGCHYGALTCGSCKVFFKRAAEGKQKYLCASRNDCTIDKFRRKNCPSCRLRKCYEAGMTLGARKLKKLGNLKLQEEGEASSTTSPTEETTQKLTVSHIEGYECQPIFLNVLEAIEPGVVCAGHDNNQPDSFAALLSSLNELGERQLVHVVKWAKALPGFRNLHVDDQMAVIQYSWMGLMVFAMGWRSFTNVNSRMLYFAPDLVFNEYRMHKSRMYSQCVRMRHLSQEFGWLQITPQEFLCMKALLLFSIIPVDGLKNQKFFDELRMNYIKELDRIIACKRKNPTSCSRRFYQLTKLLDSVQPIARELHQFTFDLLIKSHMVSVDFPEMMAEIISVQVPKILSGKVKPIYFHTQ
Structure (SMILES),Potency [1],Potency [2],Potency [3],Potency [4],Potency [5],Potency [6],Potency [7],Potency [8],Potency [9],Potency [10],Potency [11],Potency [12],Potency [13],Potency [14],outcome [15],Potency [16],Potency [17],outcome [18],Potency [19],Potency [20]
CC(=O)N(CC(=O)N(C)C)c1ccccc1,inactive,inactive,inactive,inactive,inactive,inactive,inactive,inactive,inactive,inactive,inactive,inactive,inactive,inactive,inactive,inactive,inactive,inactive,,
Nc1nc(N)c2nc(CNc3ccc(C(=O)N[C@@H](CCC(=O)O)C(=O)O)cc3)cnc2n1,inactive,inactive,inactive,inactive,inactive,inactive,inactive,inactive,inactive,inactive,inactive,,inactive,inactive,,,inactive,inactive,inactive,
Cn1c(N)nc2nc[nH]c2c1=O,inactive,inactive,inactive,inactive,,inactive,inactive,inactive,inactive,inactive,inactive,,,inactive,inactive,inactive,inactive,inactive,,
CCCc1ccccc1,inactive,inactive,,inactive,inactive,inactive,inactive,inactive,inactive,inactive,inactive,,inactive,inactive,inactive,,inactive,inactive,,inactive
CCCCCCCCCCCCCCCBr,inactive,inactive,inactive,inactive,inactive,inactive,inactive,inactive,inactive,inactive,inactive,,inactive,inactive,inactive,inactive,inactive,inactive,,
C=CC(=O)OCC(C)OCC(C)OCC(C)OC(=O)C=C (stereo unspecified),54.9 µM (active),inactive,54.9 µM (active),,43.6 µM (active),inactive,inactive,inactive,inactive,inactive,inactive,,,inactive,inactive,,48.6 µM (active),inactive,,inactive
CCCCCCCCN(C)C,inactive,inactive,,inactive,inactive,inactive,inactive,inactive,inactive,inactive,inactive,,,inactive,inactive,inactive,inactive,inactive,,inactive
COc1ccc(OC)c(OC)c1,inactive,inactive,inactive,,inactive,,inactive,inactive,inactive,inactive,inactive,,inactive,inactive,inactive,inactive,inactive,inactive,,inactive
CCCCCCCCCC=O,inactive,inactive,inactive,,inactive,inactive,inactive,inactive,inactive,inactive,inactive,,,inactive,inactive,inactive,inactive,inactive,,
Nc1cnn([C@@H]2O[C@H](CO)[C@@H](O)[C@H]2O)c(=O)n1,inactive,inactive,inactive,inactive,inactive,inactive,inactive,inactive,inactive,inactive,inactive,,,inactive,inactive,inactive,inactive,inactive,,
Cc1occc1S,inactive,inactive,inactive,,inactive,inactive,inactive,inactive,inactive,inactive,inactive,,inactive,inactive,inactive,inactive,inactive,inactive,,
CC(=O)c1ccc2c(c1)[C@H](NC(=O)c1ccc(F)cc1)[C@@H](O)C(C)(C)O2,inactive,inactive,inactive,,inactive,,inactive,inactive,inactive,inactive,inactive,,,inactive,inactive,,,inactive,,inactive
CCN(CC)CCOC(=O)C1(c2ccccc2)CCCC1,inactive,inactive,,inactive,inactive,inactive,inactive,inactive,inactive,inactive,inactive,inactive,inactive,inactive,inactive,inactive,inactive,inactive,inactive,inactive
CC(=O)NCCCS(=O)(=O)O,15 µM (active),16.9 µM (active),16.9 µM (active),inactive,inactive,inactive,18.9 µM (active),inactive,18.9 µM (active),inactive,inactive,,inactive,inactive,inactive,inactive,inactive,inactive,inactive,
